Experimental data from PubChem BioAssay AID1209 (Sanford-Burnham Center for Chemical Genomics, 2008).
The whole screen tested about 190,000 compounds, of which about 810 (0.43%) were called active. No stated cut-off is given here; in the data, active means inhibition above about 50%; inactive means the rest. For the sample, actives were picked, then their nearest neighbours and some compounds at random.

What follows are molecules tested against Mannose-6-phosphate isomerase (Homo sapiens) (UniProt P34949) (assay: inhibitors of human PMI, primary screen, biochemical, fluorescence intensity, coupled assay (AID 1209;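 further: plate controls were DMSO vehicle for no effect and wells lacking substrate for full effect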)). Conditions: purified PMI enzyme, at 20 µM, active compounds read high.
Chain of Mannose-6-phosphate isomerase (Homo sapiens) (P34949 whole entry, looked up): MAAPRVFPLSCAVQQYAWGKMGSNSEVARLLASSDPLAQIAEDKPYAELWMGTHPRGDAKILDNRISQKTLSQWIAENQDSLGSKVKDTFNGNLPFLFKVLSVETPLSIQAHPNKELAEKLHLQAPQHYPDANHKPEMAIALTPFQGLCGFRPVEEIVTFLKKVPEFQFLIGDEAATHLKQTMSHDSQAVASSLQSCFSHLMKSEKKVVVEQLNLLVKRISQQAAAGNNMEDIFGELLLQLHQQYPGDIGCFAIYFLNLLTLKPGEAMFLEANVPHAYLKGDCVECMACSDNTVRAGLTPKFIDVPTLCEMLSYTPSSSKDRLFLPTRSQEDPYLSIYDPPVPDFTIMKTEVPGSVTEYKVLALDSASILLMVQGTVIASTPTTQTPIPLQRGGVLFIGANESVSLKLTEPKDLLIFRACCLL
CCOC(=O)c1nn(-c2ccc(OC)cc2)c(=O)c2c(N)scc12 was tested, and the inhibition was 46.8% (inactive). With Cc1cccc(C(=O)CC(=O)c2cc(Cl)ccc2O)c1 the inhibition was 5.2% (inactive). For Cc1ccc(C)c(NC(=S)Nc2cccc3cnccc23)c1, the inhibition was 50.3% (active). With Cc1c(Nc2cc(N3CCCC(C)C3)c3nonc3c2[N+](=O)[O-])c(=O)n(-c2ccccc2)n1C (stereo unspecified) the inhibition was 45.8% (inactive). Cc1ccc(S(=O)(=O)N2CCCC(C(=O)NCc3cccnc3)C2)cc1Cl (stereo unspecified) was tested, and the inhibition was 12.2% (inactive). For CCOC(=O)c1cc(-c2ccccc2)sc1NC(=O)c1cc(OC)c(OC)c(OC)c1, the inhibition was 13% (inactive). In the case of Fc1ccc(NC(=S)Nc2ccc3nccnc3c2)cc1, the inhibition is reported as 56.3% (active). For CC(=O)N1c2ccccc2C2(O)N=C(C)SC12 (stereo unspecified), the inhibition was 60.3% (active). In the case of c1ccc(Nc2cccc(Nc3ccccc3)c2)cc1, the inhibition is reported as 21% (inactive). For CCN(CC)CCNC(=O)C1CCC(=O)N1CCc1ccccc1 (stereo unspecified), the inhibition was 4.7% (inactive). With CCCCCCCCc1nnc(NC(=O)c2ccco2)s1 the inhibition was 2.7% (inactive). With CN1CCN(C(c2cccnc2)c2ccc3cccnc3c2O)CC1 (stereo unspecified) the inhibition was 39.6% (inactive). CCc1ccc(NC(=S)Nn2cnnc2)cc1 was tested, and the inhibition was 54.2% (active). In the case of CCN1CCN(C(=O)C(C)Nc2cc(Cl)c(OC)cc2OC)CC1 (stereo unspecified), the inhibition is reported as 26.6% (inactive). With CC1=C(C(=O)Nc2ccccc2)C(c2cccc([N+](=O)[O-])c2)Nc2nc3ccccc3n21 (stereo unspecified) the inhibition was 6.9% (inactive). In the case of CC(C)(C)NC(=O)CN(Cc1cccs1)C(=O)CNS(=O)(=O)c1ccccc1, the inhibition is reported as -0.6% (inactive). With O=C(CSc1nc2cc([N+](=O)[O-])ccc2n1-c1ccccc1)NCc1ccc2c(c1)OCO2 the inhibition was 23.9% (inactive). With CCOC(=O)NC1(NCc2ccccc2)Oc2ccccc2O1 the inhibition was 51.2% (active). CCOC(=O)N1CCN(S(=O)(=O)c2cc(C)c(C)cc2C)CC1 was tested, and the inhibition was -3.8% (inactive). For O=c1nc(-c2ccccc2)c2ccccc2[nH]1, the inhibition was 10.3% (inactive). Cc1ccc(-n2[nH]c(C)c(C=Nc3ccc4[nH]c(=O)[nH]c4c3)c2=O)cc1 was tested, and the inhibition was 16.2% (inactive). With Cc1ccc2c(c1)n([O-])c1c([n+]2=O)CCCC1 the inhibition was 17.7% (inactive). With O=C(N/N=C/c1c[nH]c2ccccc12)c1sc2ccccc2c1Cl the inhibition was 17.1% (inactive). In the case of O=C(NC(Cc1c[nH]c2ccccc12)C(=O)N/N=C/c1ccc(Cl)cc1)c1cccs1 (stereo unspecified), the inhibition is reported as 18.1% (inactive). O=C(CN1C(=O)NC2(CCc3ccccc3C2)C1=O)Nc1ccc(Cl)cc1F (stereo unspecified) was tested, and the inhibition was 8.5% (inactive). In the case of CCCCCCSc1nnc(-c2cnn(-c3ccccc3)c2-n2cccc2)n1C, the inhibition is reported as 16.4% (inactive). In the case of O=C(CSc1nc2ccccc2c(=O)[nH]1)c1ccc(O)cc1O, the inhibition is reported as -5.9% (inactive). Cc1ccc(/C=C/C(=O)CCC(=O)O)cc1 was tested, and the inhibition was -0.7% (inactive). For CCOC(=O)C1C(=O)NC(SCC(=O)Nc2nccs2)=C(C#N)C1c1ccccc1OCC (stereo unspecified), the inhibition was 54.2% (active). COc1ccc(NC(=S)Nc2ccc3snnc3c2)cc1 was tested, and the inhibition was 25% (inactive). With CCCCNC(=O)CC1S/C(=N/N=C/c2ccc(OC)cc2)NC1=O (stereo unspecified) the inhibition was -7.8% (inactive). CN1C(=O)/C(=C\C=C2/CCCN2C)N(C)C1=S was tested, and the inhibition was 53.2% (active). For CCN1C(=O)CSc2ccc(C(=O)OC)cc21, the inhibition was -2.3% (inactive). In the case of CCOC(=O)N1CCN(C(=O)Cn2ccc3c(OC)cccc3c2=O)CC1, the inhibition is reported as 3.2% (inactive). With Cc1nc(SCC(=O)c2ccc(F)cc2)n[nH]1 the inhibition was -6.3% (inactive). For CN(C)C=Nc1c(Br)cc(Br)c2nonc12, the inhibition was 70.8% (active).
